TEAD-YAP inh: TEAD-YAP interaction inhibition; HEK-TIYL cells, TEAD-Gal4/YAP UAS-luciferase luminescence; inhibition, % at 9.12 µM; 640,000 compounds, 1.4% hits; in the data active means inhibition above about 32%
GPR151 ag: activators of human GPR151; Q8TDV0; PathHunter beta-arrestin GPR151 cells, luminescence; activation, % at 11.2 µM; 650,000 compounds, 1% hits; AID 1508602; in the data active means activation above about 4.9%
MITF primary: inhibitors of human MITF; 650,000 compounds, 0.91% hits; O75030; AlphaScreen MITF homodimerization, bead proximity signal; inhibition, % at 2.6 µM; in the data active means inhibition above about 50%
Target sequence (O75030 whole entry, looked up): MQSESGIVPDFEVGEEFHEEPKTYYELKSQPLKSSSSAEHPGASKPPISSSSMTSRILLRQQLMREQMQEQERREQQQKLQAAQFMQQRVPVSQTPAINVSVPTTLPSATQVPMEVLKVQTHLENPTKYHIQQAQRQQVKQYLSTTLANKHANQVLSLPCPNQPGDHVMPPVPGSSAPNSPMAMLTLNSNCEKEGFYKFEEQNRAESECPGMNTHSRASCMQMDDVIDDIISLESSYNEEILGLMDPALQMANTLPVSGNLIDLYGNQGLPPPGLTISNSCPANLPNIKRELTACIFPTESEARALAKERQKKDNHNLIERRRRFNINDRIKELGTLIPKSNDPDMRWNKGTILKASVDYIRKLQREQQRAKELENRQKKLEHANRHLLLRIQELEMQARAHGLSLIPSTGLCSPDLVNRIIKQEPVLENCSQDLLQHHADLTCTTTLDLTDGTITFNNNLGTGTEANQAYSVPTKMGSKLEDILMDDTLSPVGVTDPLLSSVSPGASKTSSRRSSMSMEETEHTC
FBW7 act: human FBW7 E3 ligase activation, primary screen. 650,000 compounds, 0.13% hits. Q969H0. AlphaScreen FBW7–phospho-cyclin E peptide binding, activator screen. normalized activity (activation), % at 26.1 µM; in the data active means normalized activity above about 1.9%;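 further: purified mutant Fbw7 with reduced substrate affinity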
MITF inh conf: human MITF inhibition, confirmation | shares compounds with MITF primary | AlphaScreen MITF homodimerization, biotin/His-MITF beads | inhibition, % at 2.6 µM | 4,700 compounds, 16% hits | AID 1259372;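 active means inhibition above a cutoff derived from the DMSO control wells, cut at about 28% in these data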;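 further: inhibitors lower the bead chemiluminescence by keeping MITF from dimerizing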
AS interf DR: AlphaScreen optical interference, dose response counter-screen. shares compounds with MITF primary. AlphaScreen optical interference counterscreen, cell-free. IC50, µM. 480 compounds, 6% hits; call rule not given here
AS interf ctr: AlphaScreen optical interference, counter-screen; shares compounds with MITF primary; LysRS AlphaScreen counterscreen, signal interference, triplicate; inhibition, % at 2.6 µM; 4,700 compounds, 7.6% hits; AID 1259376;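 active means inhibition above a cutoff derived from the DMSO control wells, cut at about 30% in these data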
Numbers stand for hits; - = inactive; . = no result shown; ! = not active in a repeat. Shown are actives, neighbours in structure and some others; about 3.5% of the full set was active somewhere.

SMILES | TEAD-YAP inh | GPR151 ag | MITF primary | FBW7 act | MITF inh conf | AS interf ctr | others
CN(C)c1ccc(C2C(C#N)=C(N)Oc3c2c(=O)oc2ccccc32)cc1 (configuration not stated) | - | - | - | - | . | .
CCOc1ccc(NC(=O)CCc2nc(C3=CCN(C)CC3)no2)cc1 | - | - | 82.7 | - | 92.7 | 69.8
CCN1CCN(Cc2c(C)noc2C)CC1 | - | - | 83.0 | - | - | -
CCOc1cc(CN2CCN(CC)CC2)ccc1O | - | - | 57.1 | - | - | -
COc1ccc(CN2CCN(Cc3ccc(Cl)cc3)CC2)cc1 | - | - | 82.7 | - | - | -
Cc1cccc(CN2CCN(C(C)C)CC2)c1 | - | - | - | - | . | .
COc1ccc(CCNC2C3CC4CC(C3)CC2C4)cc1OC (configuration not stated) | - | - | - | - | . | .
CCN1CCN(Cc2cc(OC)c(O)c(OC)c2)CC1 | - | - | - | - | . | .
O=c1c(CN2CC=C(c3ccc(F)cc3)CC2)coc2ccccc12 | - | - | - | - | . | .
O=C(Cc1ccccc1)N1CCN(Cc2ccccn2)CC1 | - | - | - | - | . | .
CCOC(=O)C1C2NC(=S)N(c3ccc(C)cc3)C1(C)Oc1ccc(OC)cc12 (configuration not stated) | - | - | - | - | . | .
COc1ccc2c(c1)O/C(=C\c1ccccc1OC(=O)N(C)C)C2=O | - | - | - | - | . | .
Cc1ccc(-n2c(/C=C/c3ccccc3Br)nc3ccccc3c2=O)cc1 | 51.3 | - | - | - | . | .
Cc1ccc(-n2c(-c3ccccc3)nc3ccccc3c2=O)cc1C | - | - | - | - | . | .
O=C1CC(=O)N(CCC2=CCCCC2)C(=O)N1 | - | - | - | - | . | .
C[N+]1(C)C2CCC1CC(OC(=O)C(CO)c1ccccc1)C2 (configuration not stated) | - | - | 62.9! | - | - | -
CCC(CC)N1CCN(Cc2cccc(F)c2)CC1 | - | - | 73.1 | - | - | -
CCC(CC)N1CCN(Cc2cc(OC)c(OC)c(OC)c2)CC1 | - | - | 57.1 | - | - | -
CCC1(c2ccccc2)C(=O)NC(=O)N(C(=O)c2cccc(Cl)c2)C1=O (configuration not stated) | - | - | - | - | . | .
O=[N+]([O-])c1ccc(N2CCN(Cc3c(F)cccc3F)CC2)cc1 | - | - | 62.7 | - | - | -
CCOC(=O)C1C2NC(=S)N(c3ccc(CC)cc3)C1(C)Oc1c(OCC)cccc12 (configuration not stated) | - | - | 54.2 | - | 41.7 | - | AS interf DR=-
COc1ccc2ccccc2c1CN1CCN(C(=O)Cc2ccccc2)CC1 | - | - | 54.7 | - | - | -
COc1cc(/C=C/[N+](=O)[O-])ccc1OC(=O)C(C)(C)C | - | - | - | - | . | .
O=C(COc1ccccc1)N1CCN(Cc2cccnc2)CC1 | - | - | 81.5 | - | - | -
CCC(C)N1CCN(Cc2cc(OC)c(OC)c(OC)c2)CC1 (configuration not stated) | - | - | 75.4 | - | - | -
SMILES | TEAD-YAP inh | GPR151 ag | MITF primary | FBW7 act | MITF inh conf | AS interf ctr | others
COc1cccc(N2CCN(Cc3ccccc3[N+](=O)[O-])CC2)c1 | - | - | - | - | . | .
COc1cccc(CN2CCN(Cc3ccc(Br)cc3)CC2)c1 | - | - | 69.7 | - | - | -
COc1ccc(CN2CCN(Cc3ccc(C)cc3)CC2)cc1 | - | - | 80.2 | - | - | -
COc1cc(CN2CCN(C(C)C)CC2)cc(OC)c1OC | - | - | 82.2 | - | - | -
COc1ccccc1N1CCN(Cc2ccccc2[N+](=O)[O-])CC1 | - | - | - | - | . | .
O=C(C1CC2CCC1C2)N1CCN(c2cccc(Cl)c2)CC1 (configuration not stated) | - | - | - | - | . | .
OC1C2CCC1C(N1CCCC1)CC2 (configuration not stated) | - | - | - | - | . | .
CCOc1cc(C2C(C#N)=C(N)Oc3c2c(=O)oc2ccccc32)cc([N+](=O)[O-])c1OC(=O)N1CCOCC1 (configuration not stated) | - | - | - | - | . | .
O=C(CN1CCOCC1)c1cccc2ccccc12 | - | - | 56.4 | - | - | -
COc1ccccc1OCC#CCN1CCCC(C)C1 (configuration not stated) | - | - | 58.3 | - | - | -
Cc1ccc(F)cc1-n1c(/C=C\c2ccccc2F)nc2ccccc2c1=O | - | - | - | - | . | .
CCCCCCC[n+]1ccc(-c2cc[n+](CCCCCCC)cc2)cc1 | - | - | - | - | . | .
CCN1CCN(Cc2ccc(OC)c(C)c2C)CC1 | - | - | 53.4 | - | - | -
Fc1cc(F)cc(-c2ccc3c(c2)COC2(CCNCC2)O3)c1 | - | - | - | - | . | .
CCCCCCCCCC(=O)OC[C@H](COP(=O)(O)OCC[N+](C)(C)C)OC(=O)CCCCCCCCC | . | - | - | . | . | .
COc1ccc(N=Cc2cc3c(cc2O)OC(N)=C(C#N)C3c2ccco2)cc1 (configuration not stated) | - | - | - | - | . | .
O=[N+]([O-])c1ccccc1CN1CCN(Cc2ccccc2Br)CC1 | - | - | 58.2 | - | - | -
Fc1cccc(CN2CCN(Cc3ccc(Cl)cc3)CC2)c1 | - | - | 70.0 | - | - | -
C[N+]1(C)[C@@H]2CC[C@H]1CC(OC(=O)C(CO)c1ccccc1)C2 (some centres not stated) | . | - | - | - | . | .
COc1cccc(CN2CCN(Cc3cccc(Br)c3)CC2)c1 | - | - | 63.0 | - | - | -
CCN1CCN(Cc2ccccc2Br)CC1 | - | - | - | - | . | .
CN1CCN(Cc2ccc(C(F)(F)F)cc2)CC1CCO (configuration not stated) | - | - | - | - | . | .
CCN1CCN(Cc2cccc(Cl)c2Cl)CC1 | - | - | - | - | . | .
CC(C)N1CCN(Cc2cccc(F)c2)CC1 | - | - | 61.5 | - | - | -
CN1CCN(Cc2ccccc2Cl)CC1 | - | - | 64.1 | - | - | -
SMILES | TEAD-YAP inh | GPR151 ag | MITF primary | FBW7 act | MITF inh conf | AS interf ctr | others
CCn1cnc2c(Nc3cccc(Cl)c3)nc(N[C@@H]3CCCC[C@@H]3N)nc21 | 46.3 | - | - | - | . | .
CN1C(=O)NC(=O)/C(=C\c2cccc(Oc3ccccc3)c2)C1=O | - | - | 64.8 | - | . | .
Cc1nn(CC(=O)N2CCC3(CC2)OCCO3)c(=O)c2cc3sccc3n12 | - | - | 65.5 | - | - | -
COc1ccc(CN2CCN(Cc3cccc(Cl)c3)CC2)cc1Br | - | - | 67.9 | - | 38.9 | - | AS interf DR=-
CCN1CCN(Cc2ccc(SC)cc2)CC1 | - | - | - | - | . | .
CCN1CCN(Cc2cc(OC)c(OC)c(OC)c2)CC1 | - | - | 52.2 | - | - | -
COc1ccc(CN2CCN(c3ccc(F)cc3)CC2)c(OC)c1 | - | - | - | - | . | .
COCc1c(C(=O)NCc2ccncc2)c(=O)cc(C)n1CCCc1ccccc1 | - | - | - | - | . | .
COc1cc(N2CCOCC2)ccc1/C=C1\C(=O)NC(=O)N(Cc2cccs2)C1=O | - | - | - | - | . | .
CN1CCN(Cc2coc3ccccc3c2=O)CC1 | 55.5 | - | 51.4 | - | - | -
CCc1ccc(CN2CCN(Cc3ccccc3Br)CC2)cc1 | - | - | 57.4 | - | - | -
